# This is a sample that favours compounds with a hit; in the whole collection about 4.1% have one here.
# Mot1-301 SUMO = blocks SUMOylation pathway, rescuing yeast Mot1-301 growth. S. cerevisiae Mot1-301 growth rescue, ATP luminescence, 38.5C; percent above DMSO median, 100 means doubled. growth rescue, % at 18.8 µM. 320,000 compounds, 1% hits. AID 2716;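 active = every valid replicate shows activation above 250% relative to neutral control wells; inactive = the rest, any valid replicate at or below 250%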;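 also: OY570 slx delta 5 strain wells were the positive control but not used for scaling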
# CHT allo act = allosteric activators of human choline transporter CHT | Q9GZV3 | CHT-expressing cells, membrane potential dye, choline EC20; active compounds read high; LV-AA mutant CHT in HEK293 cells | B-score at 10 µM | 310,000 compounds, 0.49% hits;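 active = initial fluorescence not abnormally high and integrated response B-score, plate-corrected, over 3 SD above library mean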
# MEKK2 mut-MEK5 = signal of MEK5 binding to mutant human MEKK2 PB1 domain | bead flow cytometry, Alexa488-MEK5 binding to MEKK2 mutant | percent response, % at 10 µM | 290,000 compounds, 0.35% hits; in the data active = percent response above about 24%, passing the limit was not always enough
# MEKK2 WT-MEK5 = raises or lowers MEK5 binding to wildtype human MEKK2 PB1 domain | bead flow cytometry, Alexa488-MEK5 binding to MEKK2 WT; actives lie on both sides | 290,000 compounds, 1.1% hits | binding response (% of control), % at 10 µM; in the data active = binding response below about 67% or above about 130%
# MEKK3 PB1 HTS = modulators (inhibitors or enhancers) of MEK5 binding to human MEKK3 PB1 domain | Q99759 | bead-based flow cytometry, Alexa488-MEK5 binding to MEKK3; actives lie on both sides; 0 = blocked by unlabeled MEK5, 100 = vehicle | binding response (% of control), % at 10 µM | 290,000 compounds, 1.4% hits | AID 1529;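 active = binding response more than 3 SD above or below the average of its plate-row segment, actives on both sides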;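 also: Alexa488 bead fluorescence after subtracting the streptavidin-only scavenger bead signal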
# Target sequence (Q99759 whole entry, looked up, the tested form may be a part): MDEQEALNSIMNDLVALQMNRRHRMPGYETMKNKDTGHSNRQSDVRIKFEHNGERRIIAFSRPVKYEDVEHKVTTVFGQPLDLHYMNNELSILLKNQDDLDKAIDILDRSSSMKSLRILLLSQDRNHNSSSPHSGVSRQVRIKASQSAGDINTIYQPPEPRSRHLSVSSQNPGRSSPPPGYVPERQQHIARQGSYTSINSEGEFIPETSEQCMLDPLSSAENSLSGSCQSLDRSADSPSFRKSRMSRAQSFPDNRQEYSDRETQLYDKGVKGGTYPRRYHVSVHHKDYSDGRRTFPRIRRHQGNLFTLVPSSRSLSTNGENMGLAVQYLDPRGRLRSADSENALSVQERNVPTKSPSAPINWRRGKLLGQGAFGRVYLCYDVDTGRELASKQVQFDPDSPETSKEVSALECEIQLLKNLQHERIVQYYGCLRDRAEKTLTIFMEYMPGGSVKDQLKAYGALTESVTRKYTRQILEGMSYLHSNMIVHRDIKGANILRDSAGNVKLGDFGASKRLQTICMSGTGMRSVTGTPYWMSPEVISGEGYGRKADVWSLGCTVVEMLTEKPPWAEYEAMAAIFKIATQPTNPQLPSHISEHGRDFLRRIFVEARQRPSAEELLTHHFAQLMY
# CHT inh = inhibits the human high affinity choline transporter. B-score at 10 µM. CHT-expressing cells, membrane potential dye, choline response; active compounds read low. AID 488975. 310,000 compounds, 0.86% hits. Q9GZV3;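 active = B-score over 3 SD under the library average, and starting fluorescence ratio not unusually high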;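 also: choline stimulus applied at its EC90 after an EC20 pre-addition; B-score computed on integrated fluorescence ratio after choline addition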
# CHT activ conf = human CHT activation, confirmatory screen; activation, % at 10 µM; CHT-expressing cells, membrane potential dye fluorescence (FDSS); % of choline EC20–EC90 response window; HEK293 expressing CHT LV-AA mutant; choline added at its EC20; shares compounds with CHT allo act; 2,500 compounds, 91% hits;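 active = primary screen active, with duplicate mean activation above negative control mean plus 3 SD, cut at about 11% in these data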
# HEK293 MP dye = activity in parental HEK293 cells lacking CHT; AID 623908; ratio readout change at 10 µM, hits read low; membrane potential dye fluorescence (FDSS); measured after EC20 choline addition; 2,500 compounds, 62% hits; shares compounds with CHT allo act;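 active = duplicate-averaged ratio beyond 3 SD from buffer wells, up or down, though filed actives are nearly all decreases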
# The depositor's hits bear a star; i = inactive; . = no result given; ! = a repeat was not active.
SMILES,Mot1-301 SUMO,CHT allo act,MEKK2 mut-MEK5,MEKK2 WT-MEK5,MEKK3 PB1 HTS,CHT inh,CHT activ conf,HEK293 MP dye
O=C(NCC(c1ccco1)N1CCOCC1)c1c(F)cccc1F (configuration not stated),15,i,.,.,.,i,.,.
CCN(CC)C(=O)Cn1cc(S(=O)(=O)CC(=O)Nc2ccccc2C)c2ccccc21,1,i,2,100,100,i,.,.
Cc1cc2oc(C(=O)Nc3ccc(S(=O)(=O)Nc4onc(C)c4C)cc3)cc(=O)c2cc1Cl,101,i,-21,88,89,i,37*,-35*
CCCCOc1ccccc1C1CC(=O)NC2=C1C(=O)CCC2 (configuration not stated),-3,11*,.,.,.,i,73*,i
COc1ccc(S(=O)(=O)NCCSc2ccccc2)cc1OC,-30,i,1,97,99,i,.,.
COc1cccc(NC(=O)CSc2nc3ccsc3c(=O)n2-c2ccc(C(=O)O)cc2)c1,-7,i,-3,98,103,i,.,.
Cc1ccc(C2Nc3ccccc3NC3=C2C(=O)OC(C)C3)cc1 (configuration not stated),3,i,-1,100,108,i,.,.
CCN1CCN(Cc2cc(=O)oc3cc(C)cc(C)c23)CC1,7,7.1*,-1,100,95,i,40*,-42*
CC(=O)Nc1ccc(Nc2nc(C(F)(F)F)nc3c2nnn3Cc2ccccc2Cl)cc1,5,i,1,104,107,i,.,.
O=C(COc1ccc(Cl)cc1Br)N1CCN(c2ccccc2)CC1,2,i,5,103,101,i,.,.
Nc1ccc(C(=O)OCc2ccncc2)cc1[N+](=O)[O-],-17,i,6,104,108,i,35*,-31*
CC(Sc1nnc(-c2ccco2)n1C)C(=O)Nc1nccs1 (configuration not stated),-2,i,.,.,.,i,.,.
O=[N+]([O-])c1c(NCCO)cc(N2CCCCC2)c2nonc12,46,i,-12,83,96,i,.,.
O=C(NC1=NCCS1)c1ccc(C(F)(F)F)cc1,-11,i,9,103,107,i,.,.
CCc1ccc(CN(C)C(=O)CCc2nc3ccccc3n(-c3ccc(OC)cc3)c2=O)cc1,24,i,-17,71,82,i,26*,i
CCCCCCSc1ccc([C@H]2N[C@@](CC(C)C)(C(=O)OC)[C@H]3C(=O)N(C)C(=O)[C@@H]23)cc1OC,1,7.2*,.,.,.,i,18*,i
CCOC(=O)c1c(NC(C)=O)sc2c1CCN(Cc1ccccc1)C2,12,6.4*,1,102,101,i,40*,-60*
CCN(C(=O)COC(=O)c1cc([N+](=O)[O-])ccc1N1CCOCC1)C1CCS(=O)(=O)C1 (configuration not stated),-4,i,.,.,.,i,.,.
CCCn1c(=O)c2ccccc2n2c(SCCNCCO)nnc12,-11,9.1*,8,108,102,i,57*,-51*
Cn1c(=O)n(C)c2cc([N+](=O)[O-])c(N3CCN(C(=O)c4cccc(F)c4)CC3)cc21,-3,i,-1,106,110,i,26*,-39*
CCc1nccn1Cc1cc(C=O)ccc1OC,-6,i,-3,91,93,i,61*,-44*
Cc1noc(C)c1COC(=O)c1ccccc1Oc1ccccc1,88,i,1,98,100,i,14*,i
CCOC(=O)c1c(CN2CCOCC2)n(C)c2cc(Br)c(O)c(CN(C)C)c12,4,7.4*!,-4,97,96,i,45*,-33*
CN1CCCC1=Nc1c2c(nc3ccccc13)N(C)CC2,5,8.9*,-2,94,92,i,61*,-57*
COc1cccc(CN2CCC(N(CCc3ccccc3)Cc3ccccc3)CC2)c1OC,8,10*,1,123,106,i,34*,i
SMILES,Mot1-301 SUMO,CHT allo act,MEKK2 mut-MEK5,MEKK2 WT-MEK5,MEKK3 PB1 HTS,CHT inh,CHT activ conf,HEK293 MP dye
Clc1ccc(CSc2nncn2-c2ccc3c(c2)OCCO3)cc1,16,13*,5,104,105,i,5,i
c1cncc(-c2nc(N3CCOCC3)c3ccccc3n2)c1,-12,8.1*,1,100,104,i,53*,-49*
Cc1ccnc(SCCn2c(N3CCN(c4ccccc4)CC3)nc3c2c(=O)[nH]c(=O)n3C)n1,-5,8*,.,.,.,i,48*,-41*
Cc1ccc(C)c(S(=O)(=O)N2CCN(C(=O)c3cc(S(=O)(=O)NCc4ccccc4)ccc3C)CC2)c1,114,i,1,100,99,i,22*,i
CCOC(=O)C1CCN(S(=O)(=O)c2cc(C(=O)OC)n(C)c2)CC1,-11,i,1,106,105,i,.,.
CCOC(=O)c1sc(NC(=O)c2ccco2)nc1-c1ccccc1,5,i,-3,103,97,i,.,.
CS(=O)(=O)N1CCN(c2ccc([N+](=O)[O-])c(NCCN3CCOCC3)c2)CC1,-11,i,.,.,.,i,32*,-40*
CCOC(=O)c1cn(CC2CC2)c2cc(F)c(F)cc2c1=O,-8,8.2*,-3,98,100,i,59*,-67*
Cc1cc(C)n2c(Nc3ccc4c(c3)OCCO4)c(-c3ccc(C)o3)nc2n1,-17,9.7*,8,101,105,i,83*,-50*
O=C(CSc1nc2ccccc2c(=O)n1-c1ccc(F)cc1)Nc1cc(S(=O)(=O)N2CCOCC2)ccc1Cl,7,i,-3,92,95,i,.,.
OC(COC(c1ccccc1)c1ccccc1)CN1CCc2ccccc2C1 (configuration not stated),2,i,6,102,103,i,.,.
CCN1/C(=C2\OC(=S)N(C)C2=O)Sc2ccccc21,178,i,.,.,.,i,.,.
COC(=O)c1ccc(COn2c(=O)c(C)[n+]([O-])c3ccccc32)cc1,19,i,-20,79,75,i,.,.
CCCN(CCC)C(=O)c1oc2ccccc2c1NC(=O)Cc1cccc(OC)c1,-3,16*,-8,100,100,i,29*,i
CCOC(=O)c1cn(CC)c2cc(Cl)c([N+](=O)[O-])cc2c1=O,-1,7.5*,18,115,99,i,46*,-49*
Cn1cnnc1SCC(=O)Nc1cc(S(=O)(=O)N2CCCCC2)ccc1Cl,.,i,-25,63,62,i,.,.
CC1CCC2(CC1)NC(=O)N(CC(=O)Nc1sc3c(c1C(N)=O)CCC3)C2=O (configuration not stated),17,i,-10,74,85,i,.,.

# High-throughput results from PubChem.
